# Only some compounds are listed: those with a hit (about 7.8% of all), similar ones and a draw of the others.
# Vaccinia Venus: vaccinia inhibition (Venus reporter); Vaccinia virus Venus reporter expression, fluorescence; Potency, µM (top dose mostly 36.5 µM), for inactives: top-dose activity change, negative = inhibition, actives largely listed as inhibitors; hit rate 0.46% among 330,000; AID 720580; calls by dose curve; tested in A549 cells; note: potency is the fitted concentration of half-maximal effect; nearly all actives have a fitted effect of over 30% in size
# VACV mCherry inh: vaccinia inhibition (mCherry reporter) | Vaccinia virus mCherry reporter infection, fluorescence | hit rate 0.63% among 310,000 | Potency, µM (titrated, usually from 36.5 µM), inactives show at the highest dose activity change, negative = inhibition, usual class: inhibitors; calls by dose curve; tested in A549 cells; note: potency is the fitted concentration of half-maximal effect; nearly all actives have a fitted effect of over 35% in size
# LASV entry inh: inhibitors of Lassa virus binding or cell entry | hit rate 1.2% among 300,000 | AID 540256 | Potency, µM (doses to about 37.9 µM), for inactives: at the top dose activity change, negative = inhibition, actives largely listed as inhibitors | Lassa virus pseudotype entry inhibition, cell reporter; calls by dose curve; tested in HEK293 cells; note: potency is the fitted concentration of half-maximal effect; nearly all actives have a fitted effect of over 50% in size
# HCV inhibitor: inhibitors of hepatitis C virus infection. AID 651820. Potency, µM (series often up to 41.8 µM), without a hit: at the highest dose activity change, negative = inhibition, most hits filed as inhibitors. hit rate 3.4% among 340,000. Huh7.5.1 HCVcc-Cre infection, luciferase reporter, 44 h; active = well fitted inhibition curve with a large enough effect; inconclusive = small, poorly fitted or top-dose-only effect, or another doubt; inactive = no such curve, though single readings can be large or run the other way; note: potency is the fitted concentration of half-maximal effect
#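 Cells (1,000/well) were plated 4 h before compound, then infected with HCVcc-Cre virus (~0.5 moi). After 44 h further culture, infection was read as luciferase luminescence following a 15 min substrate incubation at room temperature.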
# Marburg entry inh: blocks Marburg virus binding to or entry into cells; hit rate 1.8% among 300,000; Potency, µM (doses to about 37.8 µM), for inactives: top-dose activity change, negative = inhibition, most hits filed as inhibitors; Marburg virus pseudotyped entry inhibition, cell reporter; calls by dose curve; tested in HEK293 cells; note: potency is the fitted concentration of half-maximal effect
# HCMV antiviral: inhibitors of human cytomegalovirus; HFF cells, HCMV-luciferase reporter, 72 h; stronger effect = lower value; activity change, negative = inhibition, % at 57.5 µM; hit rate 4.5% among 410,000; AID 1259415; in the data active = activity change below about -60%; inconclusive = no clear call, values can overlap the other calls; inactive = above about -39%
#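 Luciferase read-out from HCMV-luciferase-infected HFFs (MOI 1 PFU/cell) 72 h post infection at 37C; compounds added after 16 h cell attachment; activity normalized between buffer-only basal and Salinomycin (10uM) inhibitor controls.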
# Active calls of the source: *; i = inactive; u = inconclusive; x = no result shown; ! = not active in a repeat; [ ] = another dose, or the depositor's remark. % is set by controls: 0 for no effect and ±100 for the full control effect.
SMILES,Vaccinia Venus,VACV mCherry inh,LASV entry inh,HCV inhibitor,Marburg entry inh,HCMV antiviral
Cc1ccccc1C(=O)Nc1nnc(SCc2cc(=O)c3c(C)ccc(C)c3[nH]2)s1,u,-23%,-15%[46.1 µM],x,x,20
CCOc1ccc(CNC(=O)CCC(=O)N2CC3CCCN3c3ccccc32)cc1 (stereo not given),-7%,-18%,15%[46.1 µM],x,x,13
COc1ccc(NC(=O)N2CCCC(c3nc(-c4ccc(C(C)C)cc4)no3)C2)cc1 (stereo not given),x,x,2%,10µM*,-26%,u
c1ccc(C2CCC(N3CCN(c4ccccc4)CC3)CC2)cc1 (stereo not given),-6%,-24%,2.8µM*,u,u,x
CNS(=O)(=O)c1ccc2nc(NC(=O)/C=C/c3ccco3)sc2c1,u,6.3µM*,-16%[46.1 µM],u,-24%[46.1 µM],-20
CN(c1ccccc1)S(=O)(=O)c1ccc(C(=O)Nc2nnc(C3CC3)o2)cc1,-9%,i,x,11%,x,-29
OCCCc1nc2n(n1)C(c1ccccc1)C=C(c1ccc(F)cc1)N2 (stereo not given),x,x,-1%,11µM*,7%,-37
Cc1c(C(=O)NCCCc2ccncc2)cnn1-c1ncc2c(n1)-c1ccccc1CC2,u,-2%,x,x,x,x
Cc1ccc(-c2nc(SCCOc3ccccc3C)n3[nH]c(=O)cc3n2)cc1,-8%,i,-3%[46.1 µM],x,x,9
Cc1c(Cl)cccc1NC(=O)Cn1nc(C(F)(F)F)c2c1CCC2,-8%,-8%,11%[46.1 µM],x,-10%[46.1 µM],11
CCCCCCOc1ccc(/C=C/C(=O)Nc2sc3c(c2C(=O)OC)CCC3)cc1OC,-13%,-27%,20%[46.1 µM],x,x,-107*
CCOC(=O)c1c(-c2ccccc2)csc1NC(=O)CSc1nncs1,u,u,u,u,u,0
CN(C)CCNc1ncnc2c1sc1nc(-c3ccccc3)c3c(c12)CCCC3,10µM*,u,u,u,10µM*,-68*
Cc1ccc(-c2nc(-c3cc4cccc(OCc5cccc(F)c5)c4oc3=O)no2)cc1,3%,-1%,u,x,18%[46.1 µM],1
COc1ccc(C2C(C#N)=C(N)N(N(C)C)C3=C2C(=O)CC(C)(C)C3)cc1 (stereo not given),x,x,x,21%,0%,-16
COc1ccc(CNC(=O)c2csc(N3CCN(CCc4ccccc4)C3=O)n2)cc1OC,x,x,x,x,x,-86*
Cn1nc(C(=O)N2CCN(c3ccc(Cl)cc3)CC2)c2c1-c1ccccc1SC2,-2%,3%,13%[46.1 µM],x,3%[46.1 µM],-71*
CC(C)CCOc1ccc(CC(=O)NO)cc1,-16%,4%,x,x,x,x
CC(=O)N1CCSc2ccc(S(=O)(=O)Nc3ccc(C)cc3)cc21,-13%,-6%,-6%[46.1 µM],u,-20%[46.1 µM],-33
CCCCCn1c(CN2CCN(c3cc(Cl)ccc3C)CC2)nc2c1c(=O)[nH]c(=O)n2C,x,x,u,u,16µM*,u
CCCCn1c(SCC(N)=O)nc2ccc(N3CCOCC3)cc2c1=O,x,x,-5%,-9%,5%,u
NC(Cc1ccc(F)cc1)c1csc(NC(=O)NC(c2ccccc2)c2ccccc2)n1 (stereo not given),u,u,x,x,x,-103*
COc1ccc(NC(=O)N2CCCC(c3nc(-c4ccc(OC)cc4)no3)C2)cc1 (stereo not given),-21%,i,u,22µM*,u,u
Cc1cc(=O)c2ccc(C(F)(F)F)cc2[nH]1,-7%[7.34 µM],5%[7.34 µM],8%,-5%,-15%[46.1 µM],-6
COc1ccc(OCc2nnnn2-c2ccccc2)cc1,x,x,3%,-3%,0%,-38
O=C(CN(Cc1ccco1)Cc1ccco1)Nc1cc(S(=O)(=O)N2CCCCC2)ccc1Cl,x,x,x,10µM*,x,-83*
COc1ccc(NC(=O)Cn2cc(S(=O)(=O)c3ccccc3)c(=O)c3cc(C)ccc32)cc1Cl,-1%,3%,-17%[46.1 µM],x,-9%[46.1 µM],32
